High-throughput results as filed in PubChem BioAssay.
Hits are enriched below; roughly 12% of the tested compounds scored in any of these assays.
G9a inh = inhibitors of human histone lysine methyltransferase G9a; G9a H3K9 monomethylation, AlphaScreen, 2 h; Q96KQ7; hit rate 8.8% among 350,000; Potency, µM (top dose mostly 102 µM), actives largely listed as inhibitors; note: nearly all actives have a fitted effect of over 75% in size
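Methyltransferase reactions run at room temperature for 2 h (20 nM enzyme, 500 nM biotin-H3K9 peptide, 20 uM SAM) after a 15 min compound preincubation; product detected by AlphaScreen beads and anti-H3K9me1 antibody.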
BAZ2B inh = blocks human BAZ2B; AlphaScreen BAZ2B-H3K14Ac peptide displacement; Q9UIF8; Potency, µM (highest dose often 114 µM), usual class: inhibitors; AID 504333; hit rate 4.4% among 360,000; note: nearly all actives have a fitted effect of over 60% in size
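In this displacement format the biotinylated H3(5-23) peptide acetylated at Lys14 serves as ligand at 50 nM, with BAZ2B at 50 nM in PBS pH 7.4 containing 0.01% Tween-20. Donor and acceptor beads are 10 ug/mL final.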
Sfp inh = blocks B. subtilis Sfp PPTase activity. hit rate 3.5% among 310,000. Q9F4F7. Potency, µM, usual class: inhibitors. Biochemical Sfp PPTase activity, qHTS;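 note: the enzyme is Sfp with the accession as filed and its product quenches rhodamine fluorescence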
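Fluorescence-quenching assay with 15 nM Sfp, 5 uM rhodamine-CoA and 12.5 uM BHQ-2-labelled ybbR peptide in pH 7.6 Hepes/MgCl2 buffer. Enzyme was pre-incubated with compound for 15 min at room temperature. Rate was taken from the 30-min fluorescence change (525/598 nm).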
JMJD2A Tudor = inhibitors of human JMJD2A Tudor domain. AlphaScreen JMJD2A-Tudor / H3K4me3 peptide binding. Potency, µM (titrated, usually from 114 µM), usual class: inhibitors. hit rate 4.4% among 390,000; note: nearly all actives have a fitted effect of over 50% in size
HP1b binding inh = blocks HP1-beta chromodomain binding to methylated histone tails; hit rate 0.56% among 390,000; Potency, µM (doses to about 114 µM), most hits filed as inhibitors; AlphaScreen HP1-beta / biotin-H3K9me3 peptide binding; P83916; AID 540317; note: nearly all actives have a fitted effect of over 70% in size
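Compound inhibition of the preformed complex between 50 nM HP1-beta and 50 nM biotinylated H3K9me3 peptide was read by AlphaScreen. Buffer was PBS pH 7.4 with 0.01% Tween-20. Incubations ran 30 min at room temperature, with 10 ug/mL donor/acceptor beads.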
L3MBTL1 block = inhibitors of human L3MBTL1; Q9Y468; AlphaScreen L3MBTL1–H3K9me1 peptide binding; Potency, µM (top dose mostly 57.1 µM), usual class: inhibitors; hit rate 0.66% among 230,000; AID 485360; note: nearly all actives have a fitted effect of over 60% in size
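L3MBTL1 50 nM + b-AHA-H3(1-15)K9me1 75 nM, 30 min RT; compound added, 30 min RT; streptavidin donor/Ni-chelate acceptor beads 10 ug/mL each final, 30 min RT dark; AlphaScreen read.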
Hits are given with their value; [ ] = remark or other dose. Calls come from the whole dose curve; as a rule, active = well fitted curve in the direction sought with a large enough effect; inconclusive = small, poorly fitted or top-dose-only effect, or another doubt; inactive = no such curve, though single readings can be large; an effect the other way counts as inactive or inconclusive.

For Nc1nc(SCC(=O)c2cccc([N+](=O)[O-])c2)n[nH]1 the results were G9a inh 2.5µM, BAZ2B inh inactive, Sfp inh inconclusive, JMJD2A Tudor inactive, HP1b binding inh inactive and L3MBTL1 block inactive.
`CCOC(=O)C1=C(C)OC(N)=C(C#N)C1c1cc2cc(C)ccc2nc1N1CCCCC1` (centres undefined) gave G9a inh 10µM, BAZ2B inh inactive, Sfp inh inactive, JMJD2A Tudor inactive, HP1b binding inh inactive and L3MBTL1 block inactive.
Screening CN(C)Cc1ccccc1-c1cncnc1Nc1ccc(F)cc1 returned Sfp inh inactive.
Screening O=C(CCN1CCCCC1)Nc1cccc(Br)c1 returned BAZ2B inh inactive, Sfp inh inactive, JMJD2A Tudor inactive, HP1b binding inh inactive and L3MBTL1 block inactive.
`COc1cc(C(=O)Nc2ccc(N3CCOCC3)cc2)ccc1OCc1c(C)noc1C` gave G9a inh 50µM, BAZ2B inh inactive, Sfp inh inactive, JMJD2A Tudor inactive, HP1b binding inh inactive and L3MBTL1 block inactive.
For COc1ccc(C(=O)N2CCN(c3nc4c(C)c(Cl)ccc4s3)CC2)c(OC)c1 the results were G9a inh inactive, BAZ2B inh inactive, JMJD2A Tudor inactive and HP1b binding inh inactive.
For Cc1cc(-c2n[nH]c(=S)n2/N=C/C=C/c2ccco2)n[nH]1 the results were G9a inh 2.51µM, BAZ2B inh 50.1µM, Sfp inh 56.2µM, JMJD2A Tudor 2.82µM, HP1b binding inh inactive and L3MBTL1 block inactive.
O=C(NCCCn1ccnc1)/C(=C/c1ccc(Cl)cc1)NC(=O)c1ccccc1 was read as G9a inh inactive, BAZ2B inh 50µM, Sfp inh inactive, JMJD2A Tudor inactive and HP1b binding inh inactive.
For COc1cc(-c2nnc(SCC(=O)NC(C)C)o2)cc(OC)c1OC the results were G9a inh inactive, BAZ2B inh inactive, JMJD2A Tudor inactive and HP1b binding inh inactive.
`Nc1nc(-c2ccccc2)c(-c2ccccc2)s1` gave G9a inh 40µM, BAZ2B inh inactive, Sfp inh inactive, JMJD2A Tudor inconclusive, HP1b binding inh inactive and L3MBTL1 block inactive.
CC(=O)Oc1ccc(C(=O)[C@H]2[C@H]3C(=O)N(c4cccc5ccccc45)C(=O)[C@H]3[C@@H]3C=CC=NN32)cc1 was read as G9a inh inconclusive, BAZ2B inh inconclusive, Sfp inh inconclusive, JMJD2A Tudor inconclusive, HP1b binding inh inactive and L3MBTL1 block inactive.
CC12CCC=CC1C(c1ccc(F)c(Br)c1)N(Cc1ccccc1)C2=O (centres undefined) was read as Sfp inh inactive, JMJD2A Tudor inactive and HP1b binding inh inactive.
For CC1CN=C(N(C(=O)Nc2ccccc2)c2ccc(S(=O)(=O)N3CCOCC3)cc2)S1 (centres undefined) the results were G9a inh 7.1µM, BAZ2B inh inactive, Sfp inh inactive, JMJD2A Tudor inactive, HP1b binding inh inactive and L3MBTL1 block inactive.
For Nc1ccccc1C(=O)N=Nc1[nH]c(N)c2ccccc12 the results were G9a inh inactive, BAZ2B inh 35µM, Sfp inh inactive, JMJD2A Tudor 79µM, HP1b binding inh inactive and L3MBTL1 block inconclusive.
Screening CCOCCCNC(=O)CNC(=S)N(Cc1ccc(C)cc1)Cc1ccco1 returned G9a inh 10µM, BAZ2B inh inactive, Sfp inh 40µM, JMJD2A Tudor inactive and HP1b binding inh inactive.
`COc1ccc(C(=O)CSc2ncnc3nc[nH]c23)cc1` gave G9a inh inactive, BAZ2B inh inactive, Sfp inh inactive, JMJD2A Tudor inactive, HP1b binding inh inactive and L3MBTL1 block inactive.
Screening CCNc1ncc2nc(-c3ccc(F)cc3)c(=O)n(CCOC)c2n1 returned G9a inh inactive[0.501 µM] and Sfp inh inactive.
CC1CCN(S(=O)(=O)c2cc(C(=O)N3CCN(c4ccccc4F)CC3)n(C)c2)CC1 was read as G9a inh inactive, BAZ2B inh inactive, JMJD2A Tudor inactive and HP1b binding inh inactive.
`N#Cc1ccc(CN2CCCC3(CCN(C(=O)c4cc(C(F)(F)F)cc(C(F)(F)F)c4)CC3)C2)cc1` gave G9a inh inactive[12.7 µM] and Sfp inh inactive.
